The values below come from PubChem BioAssay AID2472 (National Center for Advancing Translational Sciences (NCATS), 2010).

“And” between values parts separate entries of the source, which are not always exact repeats. Equal entries are not always repeated. Screen size: about 290,000 compounds; about 2,000 (0.69%) were called active. The list comes from a sample in which actives are over-represented; it also holds similar structures and randomly drawn compounds. A number with no mark means an inactive call. Cut-off read from the data, not from the text of the source: active = activity change below about -30%; inactive = the rest, inconclusive results apart.
% is set by controls: 0 for no effect and ±100 for the full control effect.

The nature of this assay: qHTS Assay for Inhibitors of Fructose-1,6-bisphosphate Aldolase from Giardia Lamblia: Coupling assay counterscreen. Particulars: coupling enzyme system counterscreen, AmpLite Red fluorescence; at 58.2 µM (top of the series). From the text: MLPCN Grant: MH085699-01 Assay Provider: Osnat Herzberg, University of Maryland NCGC Assay Overview: The objective of this project is to obtain compounds that inhibit Giardia lamblia growth. G. lamblia is a human pathogen which afflicts impoverished nations; it is the most common cause of outbreaks of diarrhea in the United States. During the course of our study of potential drug targets in Giardia, we have identified the Class II (Zn2+ functions in electrophilic catalysis) fructose-1,6-bisphosphate aldolase (FBPA) as an excellent candidate for drug targeting. FBPA is a key glycolytic pathway enzyme, essential for G. lamblia survival. The human FBPA belongs to the Class I aldolases, which have a different substrate binding site structure and a radically different catalytic mechanism (employing a lysine-Schiff base intermediate). Therefore, affinity-based or mechanism-based inhibitors of the Giardia FBPA are expected not to interfere with the catalytic function of the human FBPA. A glyceraldehyde-3-phosphate dehydrogenase/triose phosphate isomerase/NAD/arsenate coupled assay was adapted to the 1536-well HTP format for use in the primary screen. This was done by coupling it to a diaphorase/resazurin/resorufin reaction that can be monitored by fluorescence (excitation, 544 nm; emission, 590 nm). Compounds identified in this screen will be further evaluated by coupling the […]/triose phosphate isomerase/NADH assay to a phenazine methosulfate/tetranitroblue tetrazolium color reaction. False positives due to the dehydrogenases and diaphorase inhibition will be eliminated, and selectivity assay will triage inhibitors of mammalian triose phosphate isomerase and the Class I FBPA. G. lamblia FBPA inhibitors identified by the in vitro analyses will be examined for growth inhibition of Giardia trophozoites, and for cytotoxicity in human cells. This assay specifically addresses whether activity observed in the primary screen (AID 2451) is related to inhibition of the coupling assay used, as opposed to inhibition of aldolase. Actives in this assay are considered inconclusive for activity against aldolase.
NCGC Assay Protocol: Step,Parameter,Value,Description 1,Coupling enzyme reagent,2 uL,glyceraldehyde-3-phosphate 2,Compound,23 nL,3.68 nM-57.5 uM final concentration 3,Time,10 min,RT Incubation 4,Substrate/detection Reagent,2 uL,Substrate + enzyme coupling system + AmpLite Red kit 5,Time,20 min,RT Incubation 6,Detector,525 nm/598 nm (Fluorescence),ViewLux Fluorescence Read (Read 1) Notes: 1,Medium-binding black solid-bottom Kalypsys plates. FRD or Kalypsys dispenser. 2,Compound Library (10 mM ,1:5 dilution). Pin-transferred for a [final] range of 3.68 nM-57.5 uM. 3,RT incubation 4,FRD or Kalypsys dispenser, 2 uL of reaction mixture. Bottle kept at 4C and covered in foil to protect from light. 5,RT incubation 6,ViewLux Protocol 1194; Excitation filter wheel A (525/20 Pol; BODIPY TMR FP), Emission filter wheel B (598/25 S; BODIPY TMR FP S). Keywords: Fructose-bisphosphate aldolase, FBPA , Giardia lamblia , Giardia, HTS, Inhibitors
A general note: qHTS replaces the single test concentration by a dilution series.
For the molecule `Cn1c(-c2ccco2)nc2cc3ccccc3cc21`, the activity change, negative = inhibition was -10.1%. Regarding `O=C(N/N=C/c1cccc(OC(=O)c2ccc([N+](=O)[O-])cc2)c1)c1cccnc1`, the activity change, negative = inhibition is 0.693%. Turning to `COC(=O)CCCC1=CC2=CC(=O)C(C)(OC(=O)c3cccs3)C(=O)C2=CN1CC1CC1` (centres undefined), the activity change, negative = inhibition was -36.8% (active) and -32.4% (active). For the molecule `O=C(CSc1cccc[n+]1[O-])c1ccc(-c2ccccc2)cc1`, the activity change, negative = inhibition was -0.455%.

Consider `CCOc1ccc(C(c2c(C)[nH][nH]c2=O)c2c(C)[nH][nH]c2=O)cc1OCC`, for which the activity change, negative = inhibition is -13.2%. As to `CC1(OC(=O)CCc2ccccc2)C(=O)C=C2C=C(c3ccc(C#N)cc3)N(CCc3ccccn3)C=C2C1=O` (centres undefined), the activity change, negative = inhibition is -28.3% and -0.189%. The figure for `Cc1ccc(OCc2nc3ccccc3n2C)cc1` is -0.274%; for `COc1ccc(Cl)cc1NC(=O)COC(=O)C(CC(C)C)N1C(=O)C2CC=CCC2C1=O` (centres undefined) it is -0.682%. The figure for `COC(=O)C(C(=O)OC)[C@@H](NC=O)c1ccccc1` is 1.57%; for `O=c1[nH]c2ccccc2n2c(-c3ccccc3)nnc12` it is -62.8% (active); for `COc1ccc(C(=O)NC2=NCCS2)c(OC)c1` it is 0.219%. As for `CC[C@@H](C)[C@H](NC(=O)CCc1c(C)c2cc3c4c(oc3c(C)c2oc1=O)CCCC4)C(=O)O`, the activity change, negative = inhibition is 0.476%. The figure for `COCCNC(=O)Nc1ccc2nc(-c3ccco3)c(-c3ccco3)nc2c1` is -35% (active).

For `Cn1cccc1/C=N/NC(=O)CNc1cccc2ccccc12`, the activity change, negative = inhibition is -1.22%. As to `C=C(C(C)=O)C(O)c1cccs1` (centres undefined), the activity change, negative = inhibition is 2.11%.

As for `O=C(CCCn1c(SCC(=O)c2ccccc2)nc2ccccc2c1=O)NCC1CCCO1` (centres undefined), the activity change, negative = inhibition is -0.079%. The figure for `COC(=O)N/N=C/c1cn(CCCOc2ccc(C)cc2)c2ccccc12` is -8.57%; for `CCOC(=O)c1cc2occc2n1CC(=O)N1CCN(C(=O)c2ccco2)CC1` it is 2.42%; for `CCCN1CCN(CCCNC(=O)CN2C(=O)COc3ccccc32)CC1` it is -1.3%.

Take `COc1ccc2cc1Oc1ccc(cc1)C[C@H]1c3cc(c(OC)cc3CCN1C)Oc1c(O)c(OC)cc3c1[C@H](C2)N(C)CC3`: the activity change, negative = inhibition is 3.01%.

As for `COc1ccc(S(=O)(=O)Nc2c(C)n(C)n(-c3ccccc3)c2=O)cc1`, the activity change, negative = inhibition is 0.385%. As for `Cc1cc(C)cc(NC(=O)N2CCCCCCC2)c1`, the activity change, negative = inhibition was 1.15%.

With `O=C1c2ccccc2C(=O)N1c1cccc2ccccc12`, the activity change, negative = inhibition was 2.72%. In the case of `Cc1cc(CNC(=O)C2CCC(=O)N(CCc3ccc(Cl)cc3)C2)no1` (centres undefined), the activity change, negative = inhibition is 2.61%. The result for `O=c1o[nH]c(-c2ccccc2)c1N=Nc1c(F)cccc1Cl` reads 5.04%.

As for `Cc1ccc(/C=N/NC(=O)CNC(=O)COc2ccccc2)o1`, the activity change, negative = inhibition is 0.654%. The result for `CCN1CCN(c2sc(S(C)(=O)=O)nc2S(=O)(=O)c2ccc(Cl)cc2)CC1` reads 1.03%; that for `CC(=O)N(C1=C(Cl)C(=O)c2ccccc2C1=O)c1ccc(C(=O)O)cc1`, -85.1% (active). The result for `COC(=O)CCCC1=CC2=CC(=O)C(C)(OC(=O)c3cccs3)C(=O)C2=CN1c1ccc(CO)cc1` (centres undefined) reads 1.62%; that for `Oc1ccc2ccccc2c1N=Nc1nccs1`, -6.8%; that for `Cc1ccc(C(=O)NC2CCN(C(=O)Nc3ccc(F)cc3)CC2)cc1`, -0.456%.

As for `COCCNC(=O)CN(Cc1ccco1)C(=O)CCC(=O)Nc1nccs1`, the activity change, negative = inhibition was 0.963%.

For the molecule `CCOc1ccc(N(C)Cc2cc(=O)oc3ccc(OC)cc23)cc1`, the activity change, negative = inhibition is -3.63%. The result for `CCn1nccc1C(=O)Nc1ccc(Cl)c(Cl)c1` reads 0.939%; that for `Cc1ccc(/C=C(\C#N)C(=O)Nc2cccc3ncccc23)o1`, -39% (active); that for `COc1ccc(CNC(=O)Cc2ccc(-c3ccccc3)cc2)cc1OC`, 0.562%.

As to `CCOC(=O)c1cc2n(c1N)-c1ccccc1C2=O`, the activity change, negative = inhibition is -30.6% (active). The result for `COC(=O)c1ccc(NC(=O)CSc2nnc(CNc3ccc(OC)cc3)n2C)cc1` reads -19.7%.

Consider `O=C(O)CCC(=O)NCc1ccc2[nH]c3c(c2c1)CCCC3`, for which the activity change, negative = inhibition was -41.3% (active). Consider `Cc1ccc(OCC(=O)Nc2ccccc2Sc2ccc(Cl)cc2)c([N+](=O)[O-])n1`, for which the activity change, negative = inhibition is -30.3% (active). The figure for `COc1ccccc1OCc1nnc(SCC(N)=O)n1-c1ccccc1` is -0.0181%; for `CCN(CC)c1ccc2oc(=O)c(C)nc2c1` it is -46.3% (active). The figure for `O=C(O)CCC(=O)NCc1ccc(C(=O)O)cc1` is 3.84%; for `COc1cc2c(C(=O)N3CCN(C)CC3)c(CSc3ccccc3)n(C)c2cc1Br` it is 1.25%.
